# In PubChem BioAssay (NCATS):
# Records with an inconclusive call do not appear. A number with no mark means an inactive call. Activity calls are given as the source filed them. Calls come from the whole dose curve; as a rule, active = well fitted inhibition curve with a large enough effect; inconclusive = small, poorly fitted or top-dose-only effect; inactive = flat fitted curve, though single readings scatter.
# Test: P-glycoprotein substrates identified in KB-8-5-11 adenocarcinoma cell line, qHTS therapeutic library screen (AID 1346987); note: nearly all actives have a fitted effect of over 65% in size
# Settings: KB-8-5-11 (P-gp overexpressing) viability, CellTiter-Glo, 72 h; series mostly up to 44.5 µM; activity change, negative = cytotoxicity: at the top concentration
# Method in brief: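 Luminescence from CellTiter-Glo, read 5 min after addition, quantified survival of KB-8-5-11 (P-gp-overexpressing) cells exposed to compounds for 72 h. AC50 was derived from concentration-response curves.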
# % is set by controls: 0 for no effect and ±100 for the full control effect.
SMILES,outcome,"activity change, negative = cytotoxicity"
CC(=C/C(=O)O)/C=C/[C@]1(O)[C@@]2(C)CO[C@]1(C)C[C@H](O[C@@H]1O[C@H](CO)[C@@H](O)[C@H](O)[C@H]1O)C2,inactive [at 17.3 µM],–
NC1CCC(N[C@@H]2C[C@H]2c2ccccc2)CC1 (some centres undefined),inactive,–
C=CC1(C)CC(OC(=O)C(=C)C(O)COC(C)=O)C(C(=C)C(=O)OC)C(O)C1C(=C)CO (centres undefined),inactive [at 17.3 µM],–
CCC(C)(O)C(O)C(=O)OCc1ccc(O[C@@H]2O[C@H](CO)[C@@H](O)[C@H](O)[C@H]2O)cc1 (some centres undefined),–,2.42% [at 17.3 µM]
